The results in this text go back to PubChem BioAssay (NCI).

The panel holds about 79,000 compounds, 15% with a hit somewhere; the sample as a whole holds those more often. A number with no mark means an inactive call. Activity calls are given as the source filed them. No stated cut-off is given here; in the data, active means growth inhibition above about 70%; inactive means the rest.

Test [1] can be described thus: NCI Yeast Anticancer Drug Screen. Data for the rad50 strain (AID 155).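 Further: 0% = growth of vehicle-only cultures of the same strain.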 The following applies: S. cerevisiae rad50 strain growth inhibition, hits give high values. The essentials: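 Yeast carrying a defined DNA repair defect were exposed to test compounds, and growth was compared with vehicle-treated controls to give percent inhibition.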
Test [2] is described as follows: NCI Yeast Anticancer Drug Screen. Data for the mec2-1 strain (AID 157). The following applies: S. cerevisiae mec2-1 strain, hits give high values. The essentials: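 Each compound was tested on mec2-1 yeast, a strain altered in DNA damage repair or cell cycle control. Growth inhibition is reported relative to vehicle.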
A short description of test [3]: NCI Yeast Anticancer Drug Screen. Data for the sgs1 mgt1 strain (AID 161).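 Further: 0% = growth of cultures given vehicle only.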 Particulars: S. cerevisiae sgs1 mgt1 strain, hits give high values. The essentials: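 Genetically altered yeast, compound exposure, growth inhibition relative to vehicle.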
The nature of test [4]: NCI Yeast Anticancer Drug Screen. Data for the cln2 rad14 strain (AID 165).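 Further: 0% = growth equal to vehicle treated cultures.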 The following applies: S. cerevisiae cln2 rad14 strain, hits give high values. In a few lines: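 Test compounds were added to cln2 rad14 yeast cultures; inhibition of growth was then determined by comparison with vehicle treatment.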
A short description of test [5]: NCI Yeast Anticancer Drug Screen. Data for the bub3 strain (AID 167). The following applies: S. cerevisiae bub3 mutant strain, hits give high values. The essentials: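 Compounds were applied to a genetically altered yeast strain carrying a cell-cycle control defect. Growth inhibition was scored against vehicle-treated controls.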
Test [6] is described as follows: NCI Yeast Anticancer Drug Screen. Data for the mlh1 rad18 strain (AID 175). The following applies: S. cerevisiae mlh1 rad18 strain growth inhibition, hits give high values. In a few lines: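 Inhibition values reflect reduced growth of mutant yeast versus vehicle-treated controls following compound exposure; the mutations affect DNA damage repair.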
Where [7] appears, read: at 5.0 µM (retest, dose inferred, filed as 0.5).
Setting [8] is: at 50.0 µM (retest, dose inferred, filed as 5.0).

In the case of `O=C(O)C1C(C(=O)O)C2C(=O)C=CC1N2Cc1ccccc1` (stereo not given), the growth inhibition was 11% in test [1] (setting [7]); 46% in test [1] (setting [8]); 79.8% (active) in test [1] (at 50.0 µM); 1% in test [2] (setting [7]); 61% in test [2] (setting [8]); 81.2% (active) in test [2] (at 50.0 µM). Besides, the growth inhibition was 5% in test [3] (setting [7]); 65% in test [3] (setting [8]); 78.5% (active) in test [3] (at 50.0 µM); -8% in test [4] (setting [7]); 31% in test [4] (setting [8]); 46.3% in test [4] (at 50.0 µM). The growth inhibition in test [5] (setting [7]) is 21%; in test [5] (setting [8]), 73% (active); in test [5] (at 50.0 µM) it was 91.4% (active); in test [6] (setting [7]), 3%; in test [6] (setting [8]), 76% (active); in test [6] (at 50.0 µM), 87.8% (active).

As to `COc1cc(C(c2cc3c(cc2O)OCO3)N2CCN(C(c3cc(OC)c(OC)c(OC)c3)c3cc4c(cc3O)OCO4)CC2)cc(OC)c1OC` (stereo not given), the growth inhibition in test [1] (setting [7]) is -2%; in test [1] (setting [8]) it was 69%; in test [1] (at 50.0 µM) it was 23.6%; in test [2] (setting [7]), -1%; in test [2] (setting [8]) it was 74% (active); in test [2] (at 50.0 µM), 32.9%. Further, the growth inhibition in test [3] (setting [7]) was -5%; in test [3] (setting [8]) it was 88% (active); in test [3] (at 50.0 µM), 28.6%; in test [4] (setting [7]), -6%; in test [4] (setting [8]), 93% (active); in test [4] (at 50.0 µM), -35%. The growth inhibition is -2% in test [5] (setting [7]); 91% (active) in test [5] (setting [8]); 6.55% in test [5] (at 50.0 µM); 2% in test [6] (setting [7]); 86% (active) in test [6] (setting [8]); 64.1% in test [6] (at 50.0 µM).

Regarding `c1ccc([B-](c2ccccc2)(c2ccccc2)c2ccccc2)cc1`, the growth inhibition in test [1] (setting [7]) was -3%; in test [1] (setting [8]), -6%; in test [1] (at 50.0 µM) it was 98.2% (active); in test [2] (setting [7]) it was -4%; in test [2] (setting [8]) it was -1%; in test [2] (at 50.0 µM) it was 95% (active). The growth inhibition is 0% in test [3] (setting [7]); -3% in test [3] (setting [8]); 98.2% (active) in test [3] (at 50.0 µM); 4% in test [4] (setting [7]); -16% in test [4] (setting [8]); 98.4% (active) in test [4] (at 50.0 µM). The growth inhibition was 5% in test [5] (setting [7]); 2% in test [5] (setting [8]); 93.3% (active) in test [5] (at 50.0 µM); 1% in test [6] (setting [7]); -2% in test [6] (setting [8]); 98.5% (active) in test [6] (at 50.0 µM).

Turning to `O=S(=O)(c1ccccc1)n1cc(C[P+](c2ccccc2)(c2ccccc2)c2ccccc2)c2ccccc21`, the growth inhibition in test [1] (setting [7]) was 21%; in test [1] (setting [8]), 99% (active); in test [1] (at 50.0 µM), 99.3% (active); in test [2] (setting [7]), -1%; in test [2] (setting [8]), 99% (active); in test [2] (at 50.0 µM) it was 99.5% (active). Moreover, the growth inhibition was 20% in test [3] (setting [7]); 98% (active) in test [3] (setting [8]); 99.5% (active) in test [3] (at 50.0 µM); 8% in test [4] (setting [7]); 99% (active) in test [4] (setting [8]); 98.1% (active) in test [4] (at 50.0 µM). For the same molecule, the growth inhibition in test [5] (setting [7]) was 10%; in test [5] (setting [8]), 99% (active); in test [5] (at 50.0 µM), 99.4% (active); in test [6] (setting [7]), 27%; in test [6] (setting [8]), 99% (active); in test [6] (at 50.0 µM), 99.3% (active).

Regarding `O=C(Nc1ccccc1)C(F)(F)C(F)(F)C(F)(F)F`, the growth inhibition in test [1] (setting [7]) was 6%; in test [1] (setting [8]), 2%; in test [1] (at 50.0 µM) it was 12.6%; in test [2] (setting [7]) it was -1%; in test [2] (setting [8]) it was -24%; in test [2] (at 50.0 µM), 12.7%. The growth inhibition in test [3] (setting [7]) is 17%; in test [3] (setting [8]), 14%; in test [3] (at 50.0 µM), -0.35%; in test [4] (setting [7]) it was 5%; in test [4] (setting [8]), 5%; in test [4] (at 50.0 µM), 26.1%. Moreover, the growth inhibition in test [5] (setting [7]) was 15%; in test [5] (setting [8]) it was 27%; in test [5] (at 50.0 µM), -1%; in test [6] (setting [7]), 5%; in test [6] (setting [8]) it was 28%; in test [6] (at 50.0 µM), 11.6%.

With `O=C1C(=O)c2ccc(Br)cc2C(O)=C1C(c1ccccc1)c1ccccc1`, the growth inhibition in test [1] (setting [7]) was 29%; in test [1] (setting [8]) it was 60%; in test [1] (at 50.0 µM), 25.6%; in test [2] (setting [7]), 28%; in test [2] (setting [8]) it was 70% (active); in test [2] (at 50.0 µM), 30.5%. Moreover, the growth inhibition in test [3] (setting [7]) was 4%; in test [3] (setting [8]) it was 74% (active); in test [3] (at 50.0 µM) it was 7.4%; in test [4] (setting [7]), 24%; in test [4] (setting [8]), 63%; in test [4] (at 50.0 µM), 14.2%. Also, the growth inhibition was 36% in test [5] (setting [7]); 70% (active) in test [5] (setting [8]); 21.2% in test [5] (at 50.0 µM); 28% in test [6] (setting [7]); 69% in test [6] (setting [8]); 32.5% in test [6] (at 50.0 µM).

As to `CC(=O)OC1CCC2(C)C(=CCC3C2CCC2(C)C(C(C)N)CCC32)C1` (stereo not given), the growth inhibition in test [1] (setting [7]) is 8%; in test [1] (setting [8]) it was 98% (active); in test [1] (at 50.0 µM), 98.3% (active); in test [2] (setting [7]) it was 18%; in test [2] (setting [8]), 98% (active); in test [2] (at 50.0 µM) it was 98.7% (active). Also, the growth inhibition in test [3] (setting [7]) is 18%; in test [3] (setting [8]) it was 98% (active); in test [3] (at 50.0 µM), 93% (active); in test [4] (setting [7]), -62%; in test [4] (setting [8]) it was 96% (active); in test [4] (at 50.0 µM), 70.8% (active). The growth inhibition in test [5] (setting [7]) was 1%; in test [5] (setting [8]), 78% (active); in test [5] (at 50.0 µM) it was 95.8% (active); in test [6] (setting [7]) it was 8%; in test [6] (setting [8]), 98% (active); in test [6] (at 50.0 µM) it was 98.1% (active).

For `COc1ccc2c(c1)c(=O)c1c(NCCN(C)C)ccc3nnn2c31`, the growth inhibition in test [1] (setting [7]) is 13%; in test [1] (setting [8]), 51%; in test [1] (at 50.0 µM), 28.2%; in test [2] (setting [7]) it was -18%; in test [2] (setting [8]), 14%; in test [2] (at 50.0 µM), 14.4%. The growth inhibition in test [3] (setting [7]) is 6%; in test [3] (setting [8]), 4%; in test [3] (at 50.0 µM) it was 10.2%; in test [4] (setting [7]), -13%; in test [4] (setting [8]) it was 37%; in test [4] (at 50.0 µM) it was 18.9%. Also, the growth inhibition in test [5] (setting [7]) was -4%; in test [5] (setting [8]), 43%; in test [5] (at 50.0 µM), 11.6%; in test [6] (setting [7]) it was -10%; in test [6] (setting [8]), -12%; in test [6] (at 50.0 µM), 79.7% (active).

`O=C1c2ccccc2CN1Cc1ccc(Cl)c(Cl)c1`: the growth inhibition in test [1] (setting [7]) was -1%; in test [1] (setting [8]) it was 93% (active); in test [1] (at 50.0 µM), 84.4% (active); in test [2] (setting [7]), -3%; in test [2] (setting [8]) it was 95% (active); in test [2] (at 50.0 µM) it was 42.2%. The growth inhibition is -1% in test [3] (setting [7]); 96% (active) in test [3] (setting [8]); 93.1% (active) in test [3] (at 50.0 µM); -1% in test [4] (setting [7]); 81% (active) in test [4] (setting [8]); 45.5% in test [4] (at 50.0 µM). Further, the growth inhibition in test [5] (setting [7]) is 3%; in test [5] (setting [8]) it was 92% (active); in test [5] (at 50.0 µM), 79.4% (active); in test [6] (setting [7]), -2%; in test [6] (setting [8]) it was 91% (active); in test [6] (at 50.0 µM) it was 65%.

As for `O=C(Nc1ccccc1)OCCN=c1c2ccccc2ccc2ccccc12`, the growth inhibition is 6% in test [1] (setting [7]); 84% (active) in test [1] (setting [8]); 84% (active) in test [1] (at 50.0 µM); -1% in test [2] (setting [7]); 71% (active) in test [2] (setting [8]); 90.5% (active) in test [2] (at 50.0 µM). Moreover, the growth inhibition was 7% in test [3] (setting [7]); 48% in test [3] (setting [8]); 88.2% (active) in test [3] (at 50.0 µM); -15% in test [4] (setting [7]); 68% in test [4] (setting [8]); 82.7% (active) in test [4] (at 50.0 µM). Moreover, the growth inhibition in test [5] (setting [7]) was 5%; in test [5] (setting [8]) it was 78% (active); in test [5] (at 50.0 µM), 90% (active); in test [6] (setting [7]) it was 5%; in test [6] (setting [8]), 92% (active); in test [6] (at 50.0 µM), 87.2% (active).
